The assay can be described thus: mitochondrial membrane potential change in A549 cells, profiling panel, cell-based, JC-1 fluorescence, basal, 24 h, 100 nL (AID 1138).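 Note: A549 lung adenocarcinoma cells under basal conditions with no added stimulus; test concentration not given here.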 The note with it: higher = more signal.
Take `Cc1ccc(S[C@]2(C(=O)NCC(F)(F)F)CC(=O)N(C3Cc4ccccc4C3)[C@@H]2c2ccc(CO)cc2I)cc1`: the z-score came to 0.496.
Turning to `[N-]=[N+]=Nc1ccccc1C[C@]1(C(=O)N2CCCCC2)N=C(c2ccc(OCCCO)cc2)O[C@H]1c1ccccc1N=[N+]=[N-]`, the z-score came to 0.591.
Molecule `C=CCNC(=O)[C@H]1[C@@H]2C(=O)O[C@@H](c3ccccc3)[C@@H](c3ccccc3)N2[C@@H](c2ccc(O)cc2)[C@]12C(=O)Nc1ccc(C#Cc3ccc(OC)cc3)cc12` registered a z-score of -0.769.
The value for `[N-]=[N+]=NCc1ccccc1C[C@]1(C(=O)NCc2ccccc2)COC(c2ccc(OCCCO)cc2)=N1` was -0.221; that for `O=C1OCC=C[C@H]2OC34C=CCN(CCN5CCOCC5)C(=O)[C@H]3N(CCCCCCO)C(=O)[C@@H]4[C@@H]12` (some centres undefined) was 0.582; that for `[N-]=[N+]=Nc1ccccc1[C@H]1OC(c2ccc(OCCCO)cc2)=N[C@@]1(CCS(=O)(=O)c1ccccc1)C(=O)N1CCOCC1` was -0.218.
Molecule `COC(=O)[C@@]1(Cc2ccccc2)[C@H]2c3cc(C(=O)N(C)C)n(Cc4cc(F)c(F)c(F)c4)c3C[C@H]2CN1C(=O)c1ccccc1` gave a z-score of -0.322.
Regarding `O=C1O[C@H](c2ccccc2)[C@H](c2ccccc2)N2[C@H]1[C@@H](C(=O)N1CCCCCCC1)[C@]1(C(=O)Nc3ccc(C#CC4=CCCCC4)cc31)[C@H]2c1ccc(O)cc1`, the z-score was -0.233.
The value for `[N-]=[N+]=NCc1ccccc1C[C@]1(C(N)=O)N=C(c2ccc(OCCCO)cc2)O[C@H]1c1ccccc1N=[N+]=[N-]` was -0.542.
The value for `C=CCOC(=O)[C@H]1[C@@H]2C(=O)O[C@@H](c3ccccc3)[C@@H](c3ccccc3)N2[C@@H](c2ccc(OCCOC(=O)[C@H]3C[C@H]4C(=O)N[C@@H](CCCC[N+](C)(C)C)C(=O)N4[C@H]3c3ccc(O)cc3)cc2)[C@]12C(=O)Nc1ccccc12` was 0.193; that for `CC(C)NC(=O)[C@@]1(c2ccc([N+](=O)[O-])cc2)CC(=O)N(C(C)C)[C@@H]1c1ccc(CO)cc1` was 1.3.
Turning to `COc1ccc([Si](C)(C)[C@@H]2[C@@H](CCn3cc([C@H](O)c4ccccc4)nn3)O[C@]3(C(=O)N(C)c4ccccc43)[C@H]2C)cc1`, the z-score is -0.0374.
To `COCCOC(=O)N1C(=O)[C@@]2(c3cc(C#CC4=CCCCC4)ccc31)[C@H](C(=O)N1CCN(c3ncccn3)CC1)[C@H]1C(=O)O[C@H](c3ccccc3)[C@H](c3ccccc3)N1[C@@H]2c1ccc(OCCO)cc1` belongs -1.01.
Take `C=CCOC(=O)[C@@H]1[C@H]2C(=O)O[C@H](c3ccccc3)[C@H](c3ccccc3)N2[C@H](c2ccc(OCCOC(=O)[C@H]3C[C@H]4C(=O)N[C@@H](CC(C)C)C(=O)N4[C@H]3c3cccc(OCCO)c3)cc2)[C@@]12C(=O)Nc1ccc(I)cc12`: the z-score was -0.736.
With `CC(C)N1C(=O)c2ccccc2[C@](C)(C(=O)NCCCN(C)C)[C@@H]1c1ccc(CO)cc1`, the z-score turned out to be 0.256.
To `CC(=O)NCCCC[C@@H]1NC(=O)[C@@H]2C[C@H](C(=O)NCCCCCC[N+](C)(C)C)[C@H](c3cccc(OCCO)c3)N2C1=O` belongs -0.972.
`CCCCN1CC=CC23O[C@@H]4C=CCCOC(=O)C4[C@H]2C(=O)N(CCCO)[C@@H]3C1=O` (some centres undefined): the z-score is -1.13.
To `C=CCC(OC(C)=O)[C@@H]1[C@@H](N(Cc2cc3ccccc3o2)C(=O)c2cccc3ccccc23)c2cc(OCCCO)ccc2N1C(=O)Cc1ccc(OC)cc1` (some centres undefined) belongs -0.529; to `C=CCN1C(=O)[C@]2(COC(c3ccc(OCCCO)cc3)=N2)Cc2ccccc21`, 0.604.
The value for `C=C[C@H](C)[C@H](OC(=O)Nc1ccc(OC)cc1)c1ccc(O)c2ccccc12` was -1.6.
The value for `COc1ccccc1CN1C(=O)c2ccccc2[C@](Cc2ccccc2I)(C(=O)NC2CC2)[C@@H]1c1ccc(CO)cc1` was 1.16.
Consider `C=CC[C@@]1(C(N)=O)N=C(c2ccc(OCCCO)cc2)O[C@@H]1c1ccccc1N=[N+]=[N-]`, for which the z-score was found to be 0.755.
To `CCN(CC)c1ccc(N2CC=CC34O[C@@H]5C=CCOC(=O)[C@@H]5[C@H]3C(=O)N(CCCCCO)[C@@H]4C2=O)cc1` (some centres undefined) belongs 1.24; to `COCCOC(=O)N1C(=O)[C@@]2(c3cc(C#CCC(C(=O)OC)C(=O)OC)ccc31)[C@H](c1ccc(OCCO)cc1)N1[C@H](c3ccccc3)[C@H](c3ccccc3)OC(=O)[C@H]1[C@@H]2C(=O)NC[C@H](O)c1ccccc1`, -0.95.

These data come from PubChem BioAssay.
